This is an account of results in the supplement of paper PMC10127200.

Where a name gives a salt, the structure may show the parent alone.

For the first experiment, the system named is DU145. Nature of the experiment: Euclidean distance of Cell Painting phenotypic profile (signed KS, 77 features) to DMSO centroid (dimensionless distance); 5 or 10 uM (library dependent); higher = stronger phenotypic change vs DMSO (phenoactivity). Particulars: 48 h. In a few lines:
(§1)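 Phenoactivity is computed as Euclidean distance to the median vehicle profile. The profiles, drawn from 77 Harmony features scored as signed Kolmogorov-Smirnov statistics versus same-plate vehicle wells, were corrected for plate position, correlation-weighted and replicate-averaged at the top dose. Stained cells were imaged confocally at 20X (9 fields/well) after 48 h with library compounds at 10 or 5 uM, 0.1% DMSO final, in five cancer lines and a healthy fibroblast line.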
The compound `O=C(O)Cc1ccccc1Nc1c(Cl)cccc1Cl` [Diclofenac acid] showed an Euclidean distance of 2.62.
For `CCCOC(C(=O)OC1CCN(C)CC1)(c1ccccc1)c1ccccc1` [Propiverine hydrochloride], the Euclidean distance worked out at 1.34.
The same measure, in the same setting: with `O=C(Nc1ccccc1)Nc1ccc(-c2ccc(C(=O)[C@@H]3CCC[C@H]3C(=O)O)cc2)cc1` the figure was 0.804; with `CC(=O)c1cc([N+](=O)[O-])c(Sc2ccc(F)cc2F)s1`, 0.697.
The same measure, in the same setting: the result for `Cc1ccc(Cl)cc1N(CC(=O)Nc1c(F)cccc1F)S(C)(=O)=O` reads 0.886.

The subject of a further experiment is FB. The description is as above. The conditions noted are these: 48 h. In outline:
as §1
As for `CNC1CCCN(c2c(F)cc3c(=O)c(C(=O)O)cn(C4CC4)c3c2OC)C1` (centres undefined) [Balofloxacin Dihydrate], the Euclidean distance came out at 1.09.
The compound `OCCN1CCN(CCCN2c3ccccc3Sc3ccc(C(F)(F)F)cc32)CC1` [Fluphenazine dihydrochloride] displayed an Euclidean distance of 2.76.
`O=C(O)CCCCC(CCSCc1ccccc1)SCc1ccccc1` (centres undefined) returned an Euclidean distance of 0.687.
Compound `CCOC(=O)Nc1ccc(NCc2ccc(F)cc2)nc1N` [Flupirtine maleate] gave an Euclidean distance of 1.25.
The same measure, in the same setting: the result for `N=C(N)NC(=N)N1CCOCC1` [Moroxydine HCl] reads 0.666.
`O=C(Nc1c(Cl)cncc1Cl)c1ccc(OC(F)F)c(OCC2CC2)c1` [Roflumilast] gave an Euclidean distance of 0.952.
The same measure, in the same setting: with `C[N+](C)(C)NCCC(=O)[O-]` [Mildronate] the figure was 1.1; with `CCN(CC)Cc1ccc2cc(COC(=O)Nc3ccc(C(=O)NO)cc3)ccc2c1` [Givinostat (ITF2357)], 3.63.
Compound `CCN(CC)CCCC(C)Nc1c2ccc(Cl)cc2nc2ccc(OC)cc12` (centres undefined) [Quinacrine Dihydrochloride Dihydrate] came in with an Euclidean distance of 6.12.
